Calls of active or inactive are those of the source.
Experiment: CREB reporter modulators without forskolin, primary screen, cell-based, PC12, CRE-LacZ reporter, unstimulated (AID 1145)
Settings: no forskolin, luminescence, 4.5 h, higher = more signal, called active from +8 up or from −8 down

z-score, active:
C=C[C@@H](OC)[C@H](OC(=O)Nc1ccc(SC)cc1)c1ccc(OCCO)cc1 9.77
C=C(COC)/C(=C/C[C@@H](OC(=O)c1ccncc1)c1ccccc1OCCO)c1cc(C(=O)OC)ccc1OC 14.7

z-score, inactive:
COCCOC(=O)N1C(=O)[C@@]2(c3ccccc31)[C@H](c1ccc(OCCO)cc1)N1[C@H](c3ccccc3)[C@H](c3ccccc3)OC(=O)[C@H]1[C@@H]2C(=O)N1CCCCCCC1 -0.329
CCCCCN1CC=CC23O[C@@H]4/C=C\CCC(C)OC(=O)C4[C@H]2C(=O)N(CCCCCCO)[C@@H]3C1=O (stereo not given in full) 0.467
COCCOC(=O)N1C(=O)[C@@]2(c3ccccc31)[C@H](c1ccccc1OCCO)N1[C@H](c3ccccc3)[C@H](c3ccccc3)OC(=O)[C@H]1[C@@H]2C(=O)N1CCCCCCC1 -0.744
COC(=O)[C@@]1(Cc2ccc(F)cc2)[C@H]2c3cc(C(=O)N(C)C)n(Cc4c(CO)[nH]cc(C)c4=O)c3C[C@H]2CN1C(=O)c1ccccc1 0.39
Cc1ccccc1C(O)C1C=CC2C(=O)N(c3ccccc3)C(=O)C2N1Nc1ccc([N+](=O)[O-])cc1 (stereo not given) 0.78
COc1cc(NN2C(C(O)c3cc(OC)c(OC)c(OC)c3)C=CC3C(=O)N(c4ccccc4)C(=O)C32)cc(OC)c1OC (stereo not given) 0.243
C=CCC(OC(C)=O)[C@@H]1[C@@H](N(Cc2cccc3ccccc23)C(=O)c2cccc3ccccc23)c2cc(OCCCO)ccc2N1C(=O)c1ccc2ccccc2c1 (stereo not given in full) -1.1
COC(=O)[C@@]1(Cc2ccccc2)[C@H]2c3cc(C(=O)N4CCCC4)n(CCSCCO)c3C[C@H]2CN1C(=O)c1ccccc1 0.387
Cc1cccc([C@H]2C[C@H]3C(I)=C[C@@H]2C(=O)[C@]32CO2)c1 1.76
O=C1C2C=CC(C(O)C=Cc3ccc([N+](=O)[O-])cc3)N(Nc3ccccc3)C2C(=O)N1c1ccccc1 (stereo not given) -0.143
CC(=O)NCCCC[C@@H]1NC(=O)[C@H]2C[C@@H](C(=O)NCCCCCNC(=O)CS)[C@@H](c3cccc(OCCO)c3)N2C1=O -0.13
C=C[C@H](C)[C@H](OC(=O)Nc1ccc(OC)cc1)c1ccc(OCCO)cc1 4.89
CCOC(=O)C[C@H]1[C@H](OC(=O)c2ccc(C(=O)c3ccccc3)cc2)[C@@H](NC(=O)CC(C)C)c2cc(OCCCO)ccc2N1C(=O)Cc1ccc(OC)cc1 0.731
Cc1ccccc1C(O)C1C=CC2C(=O)NC(=O)C2N1Nc1ccc(Cl)cc1Cl (stereo not given) 1.01
COc1cc2c(cc1O)C(c1ccc(CN3CCCC3)cc1)N(C)CC2 (stereo not given) -0.231
COc1ccc([Si](C)(C)[C@@H]2[C@@H](CCn3cc([C@H](O)c4ccccc4)nn3)O[C@]3(C(=O)N(Cc4cccc(N5C(=O)c6cccc7cccc5c67)c4)c4ccccc43)[C@H]2C)cc1 0.0031
CC(C)(C)OC(=O)CC[C@]1(C(=O)N2CCCCC2)COC(c2ccc(OCCCO)cc2)=N1 -0.837
COCCOC(=O)N1C(=O)[C@@]2(c3cc(C#CC4=CCCCC4)ccc31)[C@H](c1ccc(O)cc1)N1[C@H](c3ccccc3)[C@H](c3ccccc3)OC(=O)[C@H]1[C@@H]2C(=O)NC[C@H](O)c1ccccc1 -0.815
CN(C)CCCCCCNC(=O)[C@@H]1C[C@@H]2C(=O)N[C@@H](CCCCN)C(=O)N2[C@@H]1c1ccc(O)cc1 -1.08
Cc1ccc(N2C(=O)c3ccccc3[C@](C)(C(=O)NCc3ccccc3)[C@@H]2c2ccc(CO)cc2)nc1 0.351
C=C[C@@H](C)[C@@H](OC(=O)Nc1ccc(SC)cc1)c1ccc(OCCO)cc1 0.236
C=C(/C(=C/C[C@@H](OC(=O)c1ccncc1)c1cccc(OCCO)c1)c1cnc2ccccc2c1)C(C)C 1.69
O=c1cccc(-c2ccco2)o1 -0.518
O=C1C2C=CC(C(O)c3cc(C(F)(F)F)cc(C(F)(F)F)c3)N(Nc3ccccc3F)C2C(=O)N1c1ccccc1 (stereo not given) 0.626
O=C(N1CCOCC1)[C@@]1(CCS(=O)(=O)c2ccccc2)N=C(c2ccc(OCCCO)cc2)O[C@H]1c1ccccc1 0.0127
COCCCNC(=O)[C@@]1(Sc2ccc(C)cc2)CC(=O)N(C(C)C)[C@@H]1c1ccc(CO)cc1I 0.0655
C=C(C)[C@@H]1CC=C(C(O)C2C=CC3C(=O)N(c4ccccc4)C(=O)C3N2Nc2ccc(C#N)cc2)CC1 (stereo not given in full) 0.433
CC(C)C[C@@H]1NC(=O)[C@@H]2C[C@H](C(=O)NCCCCCC[N+](C)(C)C)[C@H](c3cccc(OCCO)c3)N2C1=O -0.943
O=C1C2C=CC(C(O)c3ccco3)N(Nc3ccccc3)C2C(=O)N1c1ccccc1 (stereo not given) 0.0467
CCOC(=O)C[C@H]1[C@H](OC(=O)c2ccc(-c3ccccc3)cc2)[C@@H](NC(=O)Cc2ccc(OC)cc2)c2cc(OCCCO)ccc2N1C(=O)Cc1ccc(OC)cc1 0.773
CCOC(=O)C1=CC[C@@H](c2ccccc2)N(S(=O)(=O)c2ccc(C)cc2)[C@H]1c1cccc(OC)c1 -0.424
CN1C=C(C(=O)OCCS(C)(=O)=O)C(C(=O)OCCS(C)(=O)=O)=CC(c2ccc(CO)cc2)=CC1c1cccs1 (stereo not given) 2.34
COC(=O)C(CC#Cc1ccc2c(c1)[C@]1(C(=O)N2)[C@H](c2ccc(OCCO)cc2)N2[C@H](c3ccccc3)[C@H](c3ccccc3)OC(=O)[C@H]2[C@@H]1C(=O)N1CCN(c2ncccn2)CC1)C(=O)OC -0.554
